Among all 140,000 compounds or so, about 1,700 (1.2%) were called active. The entries come from a sample that favours actives as a whole. Values without a mark were called inactive.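 How the source made its calls: active means viability at or below a set limit, 4 SD under the median of all tested compounds (cut at about 3.7% in these data); inactive means the rest.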

This assay can be described thus: growth suppression of PTEN-null HCT116, primary screen, cell-based, CellTiter-Glo (AID 827).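 Further: PTEN knockout HCT116 line with beta catenin targeted HCT116 as companion control.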 Particulars: 60 h, at 10 µM, hits give low values.
One may read the viability as a read-out of living cells in per cent, often relative to untreated cells. Take `Cc1[nH]n(-c2ccc(Cl)cc2)c(=O)c1/C=N/n1c(C)nc2ccccc2c1=O`: the viability was 33.6%.

`COc1ccc(OC)c(C2C3=C(N=c4s/c(=C\c5cccc(O)c5)c(=O)n42)c2ccccc2CC3)c1` (stereo not drawn): the viability is 3.19% (active).

`CCCCCCc1cc2cc(-c3nnc(-c4ccccc4)o3)c(=O)oc2cc1O`: the viability was 1.84% (active).

For the compound `CCOc1cc(/C=N/NC(=O)OC)ccc1OCCSc1ccc(Cl)cc1`, the viability was 93.7%.

For the compound `Cn1cc(/C=C/c2nc3ccccc3c(=O)n2-c2cccc([N+](=O)[O-])c2)c2ccccc21`, the viability was 62.3%.

On to `C=CCNC(=S)NNC(=O)c1ccc(Br)o1`, for which the viability is 94.9%.

For the compound `O=C(CC(=O)N/N=C\c1cccc(Cl)c1Cl)NCc1ccccc1`, the viability is 90.4%.

Regarding `Cc1[nH]n(-c2cccc(Cl)c2)c(=O)c1/C=N/n1c(C)nc2ccccc2c1=O`, the viability was 89.2%.

On to `Cc1noc(COc2ccccc2OCC(O)CNC(C)(C)C)n1` (stereo not drawn), for which the viability was 98.8%.

Consider `O=C1NC(c2ccccc2)CCC1(Cl)Cl` (stereo not drawn), for which the viability was 95.3%.

Consider `CCOC(=O)C1=C(c2ccc(OC)cc2)C(=O)c2ccccc2C1=O`, for which the viability was 1.48% (active).

In the case of `Cc1c(Cl)cnc(NC(=O)COC(=O)c2ccc(S(=O)(=O)NCc3ccco3)cc2)c1Cl`, the viability is 85.2%.

As to `Cc1cccc(C)c1NC(=O)C(c1ccccc1)N1CC(=O)Nc2ccccc21` (stereo not drawn), the viability was 66%.

In the case of `O=C(c1cccs1)N1CCN(Cc2ccc3c(c2)OCO3)CC1`, the viability is 94.4%.

In the case of `CCC(C)NCCOCCOc1ccc(Br)cc1C` (stereo not drawn), the viability is 71%.

On to `Cc1ccc2sc(NNC(=O)c3ccc4c(c3)OCCO4)nc2c1C`, for which the viability was 68.3%.

As for `OCCCN1c2ccccc2Nc2nnc(-c3ccccc3)cc21`, the viability is 53.1%.

As for `COc1cc(/C=N\NC(=O)CNC(=O)c2cccc([N+](=O)[O-])c2)ccc1O`, the viability was 98.5%.

On to `Cn1c(C(=O)NCCN2CCc3ccccc3C2)cc2c(=O)[nH]c3ccccc3c21`, for which the viability is 75.8%.

As to `CCn1c(/C=N/NC(=O)c2ccc(OC)cc2)nc2ccccc21`, the viability is 14.3%.

For the compound `C=CCOc1ccc(/C=N/NC(=O)C(C)Sc2ccccn2)cc1OCC` (stereo not drawn), the viability was 103%.

`Cc1ccc(C)c(NC(CC(=O)c2ccccc2)C(=O)OCC(=O)c2cccs2)c1` (stereo not drawn): the viability was 85%.

On to `O=C(/C=C/c1ccccc1[N+](=O)[O-])NCC1CCCO1` (stereo not drawn), for which the viability is 102%.

As to `c1ccc2cc3c(NCCN4CCOCC4)ccnc3cc2c1`, the viability was 3.31% (active).

Regarding `O=C(NNC1=NCCC1)c1cccc(S(=O)(=O)N2CCCCC2)c1`, the viability is 96.7%.

Consider `O=C(/C=C/c1ccc(Cl)cc1Cl)c1cccnc1`, for which the viability is 0.59% (active).

Consider `CCC(=O)/C=C1\Sc2ccccc2N1CC`, for which the viability was 95.3%.

As for `CC(C)(C)C(=O)N1CCC[C@@]1(CO)C(=O)O`, the viability is 93.1%.

For `Cc1ccccc1C(CC(=O)c1cccs1)C(C#N)C#N` (stereo not drawn), the viability is 3.71% (active).

In the case of `CC(CNc1ccc([N+](=O)[O-])c2cccnc12)Nc1c([N+](=O)[O-])cc(C(F)(F)F)cc1[N+](=O)[O-]` (stereo not drawn), the viability was 62.8%.

In the case of `O=C(NCCc1ccccn1)c1cc(-c2ccc(Cl)cc2)nc2ccccc12`, the viability was 98.1%.

Consider `CCC(=O)Nc1ccc(C(=O)Nc2ccc3c(c2)C(=O)N(CC2CCCO2)C3=O)cc1` (stereo not drawn), for which the viability is 107%.

With `Fc1ccccc1/C=C1\CCCC2=C1Nc1ncnn1C2c1ccccc1F` (stereo not drawn), the viability is 2.48% (active).

Take `Cc1cc(C)cc(OCC(=O)Nc2nc3ccc([N+](=O)[O-])cc3s2)c1`: the viability is 103%.

`Cc1ccc(C2=N/C(=C\c3ccc(OS(=O)(=O)c4ccc(C)cc4)cc3)C(=O)O2)cc1`: the viability is 92.6%.

On to `COc1cccc2cc(C(=O)N3CCN(C(=O)c4ccccc4)CC3)c(=O)oc12`, for which the viability was 87.7%.

`c1ccc2c(c1)CSc1sccc1C2=C1CCNCC1`: the viability is 4.26%.

Turning to `COc1cccc(NC(=O)Cc2ccc(C)cc2)c1`, the viability was 113%.

As to `COc1ccc(S(=O)(=O)Nc2ccc(O)c(Sc3nc4ccccc4s3)c2)cc1`, the viability is 78.8%.

Turning to `O=[N+]([O-])c1c(NCCO)cc(Sc2nc3ccccc3s2)c2nonc12`, the viability is 1.48% (active).

Regarding `COc1ccccc1/C=N\Nc1cc(C)nc(-n2nc(C)cc2C)n1`, the viability was 2.6% (active).

Take `CCCCc1nc(NCc2ccccc2)c(C#N)c2c1CCCC2`: the viability is 82.1%.

On to `O=C(NCc1ccc2c(c1)OCO2)c1ccc2c(c1)C(=O)N(CC1CCCO1)C2=O` (stereo not drawn), for which the viability is 1.19% (active).

Take `Cc1[nH]n(-c2ccccc2)c(=O)c1/C=N/NC(=O)c1ccoc1C`: the viability was 3.19% (active).

For the compound `O=C(Cn1cnc2ccccc21)N/N=C/c1ccco1`, the viability is 97.9%.

As to `Cc1cc(C)c2c(n1)sc1c(=O)n(-c3ccccc3)c(=O)[nH]c12`, the viability is 97.1%.

Turning to `O=C(CC1SC(=Nc2ccccc2)N(Cc2ccccn2)C1=O)Nc1cccc(Cl)c1` (stereo not drawn), the viability is 76.2%.

As for `O=C(COc1ccc(/C=N/NC(=O)c2ccc(O)cc2)cc1)Nc1ccc([N+](=O)[O-])cc1`, the viability was 60.2%.

Take `CC1CCN(c2ccc(C(=O)NCc3ccc4c(c3)OCO4)cc2[N+](=O)[O-])CC1`: the viability was 85.2%.

For the compound `COc1ccc(C(=O)O/N=C(\N)Cc2ccc(Cl)cc2Cl)cc1OC`, the viability was 69.4%.

As for `COCCCNC(=O)Cn1cc(/C=C(\C#N)C(=O)N2CCN(c3ccccc3)CC2)c2ccccc21`, the viability was 86.2%.

With `CNc1nc(Nc2ccc(C)c(Cl)c2)nc(N)c1[N+](=O)[O-]`, the viability was 2.94% (active).

For `CCn1c(=O)cc(SCC(=O)NCCC2=CCCCC2)c2ccccc21`, the viability is 91.3%.

As for `COc1cccc(NC(=O)c2ccc(Cn3cc([N+](=O)[O-])cn3)o2)c1`, the viability is 86.8%.

`O=C(Nn1c(-c2ccc(Cl)cc2)nc2ccccc2c1=O)c1cccnc1Cl`: the viability is 102%.

As for `COC(=O)CN1C(C)=Nc2ccc(Br)cc2C1c1ccccc1` (stereo not drawn), the viability was 0.62% (active).

As for `N=C(N)SCc1cccc2ccccc12`, the viability is 87.8%.

Consider `CCCc1cc(-c2nc(-c3ccc(C)cc3)cs2)ccn1`, for which the viability is 26.2%.

The values above are taken from PubChem BioAssay AID827 (SRMLSC, 2007).
